An excerpt weighted towards active compounds, which were near 7.1% of everything screened.
PINK1 modulator = changes PINK1 expression; PINK1 immunofluorescence, high-content cytometry, 24 h; Potency, µM (doses to about 76.6 µM), most hits filed as activators; 410,000 tested, 0.2% active; AID 624263; active = well fitted activation curve with a large enough effect; inconclusive = small, poorly fitted or top-dose-only effect; cell line not stated here; also: nearly all actives have a fitted effect of over 65% in size
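Fluorescence from anti-PINK1 antibody, together with nuclear and cell stains, was scanned on a laser-scanning cytometer. Before staining, stable-line cells were incubated 24 hours with compounds at 5 concentrations; primary antibody 12 h at 10 degrees C.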
IL1B secr inh = inflammasome signaling inhibition, IL-1 beta readout; 360,000 tested, 4.7% active; activity change, % at 57.5 µM; THP-1 LPS/ATP IL-1B secretion, AlphaLISA, 16 h; hits give low values; in the data active = activity change below about -50%; inconclusive = mostly about -30% to -49%
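THP-1 cells pretreated 1 hr with compounds (up to 57.5 uM final), then stimulated with LPS (250 ng/mL final) plus ATP (1.25 mM final); secreted IL-1B measured by AlphaLISA after 16 hr, decreased signal indicating inhibition.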
MCF10A rereplic = DNA re-replication induction in MCF 10a cells; MCF 10A DNA re-replication, Hoechst nuclear intensity, 48 h; AID 624296; 350,000 tested, 2.9% active; Potency, µM (doses to about 46.1 µM), hits mostly activators; also: nearly all actives have a fitted effect of over 50% in size
ATXN2 expr inh = reduces ATXN2 reporter expression in HEK-293 cells; HEK-293 ATXN2-luciferase reporter, luminescence, 24 h; Potency, µM (titrated, usually from 57 µM), actives largely listed as inhibitors; 360,000 tested, 0.72% active; AID 1745845; also: nearly all actives have a fitted effect of over 55% in size
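qHTS (up to 57 uM final) was run with 24 h compound exposure of reporter cells at 37 °C. Each well was multiplexed: SteadyGlo luminescence measured ATXN2-luciferase expression after a fluorogenic Gly-Phe-AFC viability readout (25 uM final).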
SW480 rerep = DNA re-replication induction in SW480 cells; AID 624297; Potency, µM (doses to about 46.1 µM), most hits filed as activators; SW480 DNA re-replication, Hoechst DNA content imaging, 48 h; 340,000 tested, 1.8% active; also: nearly all actives have a fitted effect of over 55% in size
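Per well, 250 cells were exposed to pinned compound for 48 hr. Nuclear DNA was visualised with Hoechst (40 min, 37 C) and total object intensity recorded by fluorescence scanning.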
S2 tox = cell viability loss in ATXN counter-screen; S2 cells (HEK-293 line with an ATXN2-luciferase reporter) viability, CellTiter-Fluor protease fluorescence, 24 h; Potency, µM (doses to about 56.7 µM), hits mostly cytotoxic; 400,000 tested, 0.49% active; AID 651635; also: nearly all actives have a fitted effect of over 40% in size
Numbers stand for hits; i = inactive; ? = inconclusive; nt = no result shown; [ ] = another dose, or the depositor's remark. Unless noted, calls follow the shape of the dose curve; as a rule, active = well fitted curve in the direction sought with a large enough effect; inconclusive = small, poorly fitted or top-dose-only effect, or another doubt; inactive = no such curve, though single readings can be large; an effect the other way counts as inactive or inconclusive.

SMILES | PINK1 modulator | IL1B secr inh | MCF10A rereplic | ATXN2 expr inh | SW480 rerep | S2 tox
CCCCNc1ncnc2oc(-c3ccco3)c(-c3ccco3)c12 | i | nt | nt | nt | nt | nt
Cc1cc2nc(-c3ccc(SCC(=O)Nc4ccc(S(=O)(=O)NC5CC5)cc4)nc3)[nH]c2cc1C | i | i | 21µM | i | ? | i
COc1cc(/C=N/Nc2ccccc2[N+](=O)[O-])cc(OC)c1O | i | i | i | i | i | ?
Cc1c(C)n(CCCN(C)C)c2ncnc(Nc3ccccc3)c12 | i | i | ? | i | i | i
CN(C(=O)c1ccc(NC(=O)Cc2ccc(NC(=O)C3CCN(C(=O)C4CCCC4)CC3)cc2)cc1)C1CC1 | i | -71.1 | i | i | i | i
Cc1ccc(C2(C(=O)N3CCC(n4nc(-c5ccccc5)oc4=O)CC3)CC2)cc1 | i | i | 20.6µM | nt | i | i
COc1cc(NC(=O)Cn2ccc3ccccc3c2=O)cc(OC)c1OC | i | nt | nt | i | nt | i
CNc1ccccc1C(C)(C)c1cc(-c2cccc(Br)c2)no1 | ? | i | 15µM | i | i | i
C[C@@H](c1ccccc1)N1C[C@@H](COCc2ccccc2)Oc2cc(N3CC[C@@H](N(C)C)C3)ccc2S1(=O)=O | i | i | nt | 28µM | nt | 20µM
CCOc1ccc(C2Nc3ccccc3-c3nnc(SCc4ccccc4)nc3O2)cc1OC (centres undefined) | i | nt | nt | i | nt | i
C=CCN1C(=O)NC(c2ccc(OC)cc2)(C(F)(F)F)S/C1=C(\C#N)c1nnc(N2CCOCC2)n1-c1ccccc1 (centres undefined) | i | -52 | ? | i | i | i
C[C@H]1C(c2ccc(F)cc2)=NN(c2ccccc2)[C@@H]1CO | i | i | 10.3µM | i | 5.17µM | nt
Cn1c(Sc2ccc(Cl)cc2)c(C=O)c2ccccc21 | i | -81 | ? | i | ? | i
O=C(c1nnsc1S(=O)(=O)c1ccc(Cl)cc1)N1CCOCC1 | i | -106 | 3.5µM | ? | ? | nt
O=C1NC[C@@H](Cc2cccc3ccccc23)N(CCc2cc(C(F)(F)F)cc(C(F)(F)F)c2)C1=O | i | -51 | ? | ? | i | nt
Cc1ccc(-c2nc(CS(=O)CC(=O)NCCCN3CCN(Cc4ccccc4)CC3)c(C)o2)cc1 (centres undefined) | i | -71 | i | i | i | i
C[C@H](C[C@H](O)[C@H]1OC1(C)C)C1=C2C[C@H](O)C3[C@@]4(C)CCC(=O)C(C)(C)C4CC[C@]3(C)[C@@]2(C)CC1 (some centres undefined) | i | i | ? | ? | ? | 25µM
NS(=O)(=O)c1ccc(CCNc2ccn3nc(-c4ccccc4)cc3n2)cc1 | i | i | nt | i | nt | i
c1ccc(-n2nnnc2-c2cccc3ccccc23)cc1 | i | i | 23µM | i | 5.8µM | i
COc1cc(F)ccc1CN1CCC(C(=O)Nc2ccc(Oc3ccccc3)nc2)CC1 | i | -81 | i | i | i | i
COc1ccc(CC(=O)Nc2nncs2)cc1OC | i | i | i | i | 8.2µM | i
Cc1cccn2c(=O)c3cc(C#N)c(=NC(=O)c4cccs4)n(CC(C)C)c3nc12 | i | i | ? | i | ? | i
CC(C)(C)C(=O)Nc1ccc(/C=C/C(=O)c2ccco2)cc1 | i | -102 | ? | i | i | ?
CC1(C)CC(=O)C(C(C2=C(O)CC(C)(C)CC2=O)c2ccc(Br)s2)C(=O)C1 (centres undefined) | i | -95.9 | 13µM | ? | ? | ?
NC(CO)c1csc(Nc2ccc(C(=O)c3ccccc3)cc2)n1 (centres undefined) | i | ? | nt | i | nt | i
SMILES | PINK1 modulator | IL1B secr inh | MCF10A rereplic | ATXN2 expr inh | SW480 rerep | S2 tox
C=CCc1cccc(/C=N/NC(=O)CNc2ccccc2)c1O | i | i | i | 18µM | 13µM | ?
COC(=O)c1cc(C(=O)OC)cc(-n2c(C)cc(C=O)c2C)c1 | i | -66 | i | i | i | i
N#Cc1cc2cc3c(cc2nc1SCC(=O)N1CCOCC1)OCO3 | ? | i | i | i | i | i
O=C(COc1ccccc1)N1CCN=C1SCc1ccc(F)cc1 | i | -97.2 | i | i | ? | i
Nc1nc2[nH]cc(CCc3ccc(C(=O)N[C@@H](CCC(=O)O)C(=O)O)cc3)c2c(=O)[nH]1 | i | nt | nt | i | nt | nt
CCOc1ccc(NC(=O)COc2ccc(S(=O)(=O)NC3CCCCC3)cc2)cc1 | i | nt | nt | i | nt | i
N#C[C@H]1C[C@H]2C[C@@H]2N1C(=O)[C@@H](N)C12CC3CC(CC(O)(C3)C1)C2 | nt | nt | nt | ? | nt | i
O=C1OC(c2ccccc2)(c2cc(Br)ccc2O)c2ccccc21 (centres undefined) | i | -92 | ? | ? | ? | nt
CN(C)CCCNC(=O)c1cc(C(=O)c2cccc(Cl)c2Cl)c[nH]1 | i | -58 | i | i | ? | i
O=[N+]([O-])c1ccc(N=NN(CCO)CCO)cc1 | i | i | i | nt | 23µM | i
COCCNC(=O)CCc1c(C)n(C)c2cc(-c3cc(OC)c(OC)c(OC)c3)nn2c1=O | i | nt | nt | nt | nt | nt
CCN1CCN(c2ccc(S(=O)(=O)N3CCCCC3)cc2NC(=O)Cc2c(F)cccc2Cl)CC1 | i | -63 | i | i | i | i
O=C(NCCOc1ccccc1Cl)c1cccc2c1C(=O)c1ccc(Cl)cc1S2(=O)=O | i | i | ? | ? | i | nt
CCN=C1S/C(=C\c2ccc(Sc3ccc(Cl)cc3)o2)C(=O)N1CC | i | i | ? | i | ? | i
Cc1nc(Nc2ccccc2)sc1C | i | i | i | i | ? | i
O=C(NN1C(=O)/C(=C/c2cccnc2)SC1=S)C(c1ccccc1)c1ccccc1 | i | i | 13µM | i | i | i
COc1ccc(C(=O)CSc2[nH]c(=O)cc(C(F)(F)F)c2C#N)cc1 | i | i | 18µM | i | ? | i
Nc1cccc2c1C(=O)N(C(=O)/C=C/c1ccc(F)cc1)C2=O | i | -78 | ? | ? | ? | nt
CCC(=O)N1CCc2cc(S(=O)(=O)NC(CC(C)C)C(=O)Nc3cc(C)ccc3OC)ccc21 (centres undefined) | i | nt | nt | i | nt | i
CC1CCN(S(=O)(=O)c2ccc3c(c2)N(CC(=O)N(C)Cc2ccccc2)C(=O)CO3)CC1 | i | nt | nt | nt | nt | nt
COc1cc(C(=O)N2CCN(c3cccc(C)c3C)CC2)cc(OC)c1OC | i | i | 10µM | ? | 0.73µM | ?
Cc1cc(C)c2c(N)c(C(=O)c3ccccc3)oc2n1 | i | i | ? | i | i | i
Cc1ccc(-n2ncc(C(=O)NCCCN3CCCCC3)c2C2CCN(C(=O)OC(C)(C)C)CC2)cc1 | i | nt | nt | nt | nt | nt
O=C(CSc1nnc(CNC(=O)c2ccccc2)n1-c1cccc(Cl)c1)Nc1ccccc1F | i | nt | nt | i | nt | i
CCOC(=O)c1c(C)[nH]c(C(C)=O)c1C | i | i | i | i | i | i

Screens from PubChem BioAssay.
